Screening results: PubChem, Paczesny and Yang Labs, IUPUI and University of Michigan
ST2 inh: inhibitors of human ST2 (IL1RL1) binding to IL-33, primary screen, biochemical, AlphaLISA | inhibition, % for hits at 17 µM | AlphaLISA ST2-Fc/biotin-IL-33 interaction, 1 h | actives 2.3% (n = 78,000); in the data active = inhibition above about 30%
Target sequence (Q01638 whole entry, looked up): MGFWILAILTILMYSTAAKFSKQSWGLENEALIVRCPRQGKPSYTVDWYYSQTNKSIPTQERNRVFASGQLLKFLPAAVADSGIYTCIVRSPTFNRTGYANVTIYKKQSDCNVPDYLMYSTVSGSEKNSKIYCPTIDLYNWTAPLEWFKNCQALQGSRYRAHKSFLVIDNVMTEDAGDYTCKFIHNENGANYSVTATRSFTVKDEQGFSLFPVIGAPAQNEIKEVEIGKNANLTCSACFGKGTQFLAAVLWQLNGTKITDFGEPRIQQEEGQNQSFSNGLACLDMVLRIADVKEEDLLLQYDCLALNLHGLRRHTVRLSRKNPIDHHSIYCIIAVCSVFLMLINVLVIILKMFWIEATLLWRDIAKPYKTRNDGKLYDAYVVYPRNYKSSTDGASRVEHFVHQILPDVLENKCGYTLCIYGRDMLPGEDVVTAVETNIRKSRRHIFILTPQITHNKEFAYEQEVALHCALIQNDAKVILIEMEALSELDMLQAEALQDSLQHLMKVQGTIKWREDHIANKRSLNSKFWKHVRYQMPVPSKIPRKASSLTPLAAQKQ
Numbers without * were called inactive; i = inactive. This excerpt belongs to a sample that is enriched for hits.

SMILES	ST2 inh
COc1cccc(NC(=O)CSc2nnc3ccccn23)c1	i
O=C(C1CCCC1)N1CCN=C1SCc1ccc(Cl)cc1	i
CCN(CC)CCNC(=O)C1c2cc(OC)c(OC)cc2C(=O)N(C)C1c1ccc(OC)cc1 (stereo unspecified)	i
CCc1ccc(NC(=O)c2ccncc2)cc1	i
COc1ccc2cc3cc(C(=O)N4CCN(C)CC4)sc3nc2c1	i
Cn1c(=O)cc(SCC(=O)N2CCCCCC2)c2ccccc21	i
Cn1c(=O)c2c(ncn2CC(=O)Nc2ccccn2)n(C)c1=O	i
COc1ccc(-n2nc(C(=O)NCc3ccco3)c3c4ccccc4n(C)c3c2=O)cc1Cl	i
CCSC1=N/C(=C\c2cc3c(cc2Cl)OCO3)C(=O)S1	i
COc1cc(/C=C2\SC(N)=NC2=O)cc(Br)c1O	i
O=C(CCC1CCCN(C(=O)Cn2cccn2)C1)N1CCN(Cc2ccccc2)CC1 (stereo unspecified)	i
Cc1ccccc1NC(=O)c1ccco1	i
CCCSc1nc2c(c(=O)n1-c1ccc(F)cc1)SCC2	i
O=S(=O)(NCc1cccnc1)c1cccs1	i
Cc1ccc(C(=O)N2NC(c3ccccc3F)C3C(=O)N(c4cccc(C)c4)C(=O)C32)cc1 (stereo unspecified)	i
NNc1nnc2c(n1)[nH]c1ccccc12	31%*
CCc1ccc(S(=O)(=O)N=C2C=C(Nc3cccc(C(=O)O)c3)C(=O)c3ccccc32)cc1	52%*
Cn1nc(CC2CCN(C(=O)N3CCCC3)CC2)n(-c2ccccc2)c1=O	i
CCOc1cc(C2c3nc[nH]c3CCN2Cc2ccco2)ccc1OC (stereo unspecified)	i
CC(C)(C)n1nc2c(c1NC(=O)c1ccccc1[N+](=O)[O-])CS(=O)C2 (stereo unspecified)	i
O=C1c2ccccc2C(=O)N1Cc1ccccc1	i
CC1CCCC(NC(=O)c2cc3cc4ccc(Cl)cc4nc3o2)C1C (stereo unspecified)	30%*
COc1ccc2c(c1)CCc1c-2n[nH]c1C(=O)Nc1ccc(S(N)(=O)=O)cc1	i
CC(C)NCCCOc1ccc(Cl)cc1Br	i
COc1ccc(C2C(C#N)=C(N)Oc3n[nH]c(-c4ccc(F)cc4)c32)cc1OC (stereo unspecified)	31%*
SMILES	ST2 inh
CCOC(=O)N1CCC2(CC1)NCCc1[nH]cnc12	i
Cc1cc(N2CCN(C)CC2)nc2ccc(NC(=O)Cc3cccc(C(F)(F)F)c3)cc12	i
Cc1ccc(NC(=O)c2cc3c(C)nn(-c4ccccc4)c3s2)cc1[N+](=O)[O-]	36%*
COc1cc(N/C=C(/C#N)c2nc(-c3ccc(OC)c(OC)c3)cs2)c(OC)cc1Cl	40%*
CC(C)N1CCC[C@H]1c1nc(-c2ccc(-n3ccnc3)nc2)no1	35%*
COc1ccc(-c2csc(=Nc3ccccc3)n2CCO)cc1	38%*
COc1ccccc1NC(=O)c1ccccc1F	i
O=C1N=c2ccc(Br)cc2=C1c1sc(=O)[nH]c1O	i
O=C1NC[C@@H](CCC(=O)N2CCN(c3ccccn3)CC2)N2C[C@@H](NCc3ccc(F)cc3)C[C@@H]12	i
Cc1nn(-c2ccccc2)c(Cl)c1C(=O)Nc1cccc(Cl)c1	i
COc1ccccc1N1C(=O)CC(N2CCOCC2)C1=O (stereo unspecified)	i
O=C(c1ccc([N+](=O)[O-])cc1)N1CCN(c2ccccn2)CC1	i
CC(C)(C)c1ccc(S(N)(=O)=O)cc1	i
Brc1ccc(C2=CSC3=NCCN23)cc1	i
Oc1ccccc1CN1C[C@H](O)C[C@H]1c1nc(-c2ccc3c(c2)OCO3)no1	i
CC1=NN(c2cccc(Br)c2)C(=O)/C1=C\c1ccc(N(C)C)cc1	i
O=C(N[C@@H]1c2ccccc2C2(CCN(C(=O)/C=C/c3ccc(F)cc3)CC2)[C@H]1O)c1ccccc1	i
CCOc1cc(C=C2C(=O)OC(C)(C(C)(C)C)OC2=O)ccc1OC (stereo unspecified)	i
O=C1C2C(C(=O)N1c1cccc(Cl)c1)[C@H]1C=C[C@@H]2CC1 (stereo partly specified)	i
O=C(Nc1nc2ccc3ccccc3c2s1)c1coc2ccccc2c1=O	i
N#Cc1c(N)n(CCN2CCOCC2)c2nc3ccccc3nc12	36%*
CCCCNC(=O)c1cc(=O)[nH]c2ccc(S(=O)(=O)N3CCCCC3)cc12	i
CCN(CCNC(=O)CN1C(=O)/C(=C/c2ccccc2F)Sc2ccccc21)c1ccccc1	42%*
COc1ccccc1-n1c(SCc2ccccc2)nc2c(c1=O)SCC2	i
O=C(C1CC1)N1CCc2cc(Br)cc(S(=O)(=O)N3CCCc4ccccc43)c21	i
